The list is not random: actives were taken first. Their share in the collection is about 4%.
Anthrax LF prot: anthrax lethal factor protease inhibition | P15917 | inhibition, % at 10 µM | AID 588501 | 360,000 compounds, 0.12% hits | multiplex microsphere protease cleavage assay, LF; note: plate controls were buffer without enzyme for full effect and enzyme alone for no effect
Target sequence (P15917 whole entry, looked up): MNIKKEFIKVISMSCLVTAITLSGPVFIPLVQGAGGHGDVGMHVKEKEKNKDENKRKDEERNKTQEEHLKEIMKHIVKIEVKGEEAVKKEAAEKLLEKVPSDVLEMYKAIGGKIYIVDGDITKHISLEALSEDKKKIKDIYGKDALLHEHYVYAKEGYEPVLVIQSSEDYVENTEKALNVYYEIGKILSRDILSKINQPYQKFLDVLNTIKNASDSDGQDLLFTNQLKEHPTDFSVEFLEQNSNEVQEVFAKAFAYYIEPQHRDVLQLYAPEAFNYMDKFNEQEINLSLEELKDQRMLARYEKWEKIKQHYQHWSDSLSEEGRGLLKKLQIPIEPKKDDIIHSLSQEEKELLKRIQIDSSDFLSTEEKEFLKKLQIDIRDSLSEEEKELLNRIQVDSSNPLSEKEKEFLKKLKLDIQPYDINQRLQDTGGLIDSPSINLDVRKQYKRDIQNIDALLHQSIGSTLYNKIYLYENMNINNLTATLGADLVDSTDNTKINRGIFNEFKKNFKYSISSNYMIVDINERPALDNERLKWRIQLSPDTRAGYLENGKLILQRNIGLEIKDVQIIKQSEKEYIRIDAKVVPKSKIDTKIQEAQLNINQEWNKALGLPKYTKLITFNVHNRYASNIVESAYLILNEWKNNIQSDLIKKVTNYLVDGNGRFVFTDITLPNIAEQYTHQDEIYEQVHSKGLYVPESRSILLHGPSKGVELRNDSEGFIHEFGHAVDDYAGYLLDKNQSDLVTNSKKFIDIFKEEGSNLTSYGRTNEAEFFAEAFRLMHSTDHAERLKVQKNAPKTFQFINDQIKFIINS
MazEF act: activators of E. coli MazEF toxin-antitoxin RNase; 350,000 compounds, 0.32% hits; P0AE70; FAM/BHQ RNA-DNA oligo cleavage fluorescence, 5 h; AID 504720; activation, % at 20 µM; in the data active = activation above about 50%
BoNT A protease: blocks Botulinum neurotoxin A light chain protease. inhibition, % at 10 µM. multiplex microsphere protease substrate cleavage, flow cytometry. 360,000 compounds, 0.17% hits; note: plate controls were buffer without enzyme for full effect and enzyme alone for no effect
VHR inh abs: blocks human VHR1 dual specificity phosphatase. recombinant VHR phosphatase, pNPP absorbance. inhibition, % at 13.3 µM. 290,000 compounds, 0.52% hits; in the data active = inhibition above about 50%
Autofluor counter: flagged as autofluorescent in microsphere protease counterscreen; compound autofluorescence counterscreen, microsphere flow cytometry; stronger effect = higher value; fluorescence intensity (no concentration beside the values); 360,000 compounds, 3.1% hits; in the data active = fluorescence intensity above about 16000; inconclusive = no clear call, values can overlap the other calls
BoNT F protease: blocks Botulinum neurotoxin F light chain protease | Multiplex microsphere protease cleavage assay, flow cytometry | 360,000 compounds, 0.22% hits | AID 588497 | inhibition, % at 10 µM; in the data active = inhibition above about 35%, passing the limit was not always enough; inconclusive = no clear call, values can overlap the other calls; note: plate controls were buffer without enzyme for full effect and enzyme alone for no effect
BoNT-A LC CP1: blocks botulinum neurotoxin A light chain protease. 720 compounds, 3% hits. AID 602139. inhibition, % at 10 µM. multiplex microsphere protease assay, flow cytometry. shares compounds with BoNT F protease; in the data active = inhibition above about 32%
BoNTF LC inh 1: BoNT/F light chain protease inhibition; shares compounds with BoNT F protease; 720 tested, under 10 active; AID 602140; multiplex microsphere protease cleavage assay, flow cytometry; inhibition, % at 10 µM; call rule not given here
Anthrax LF CP1: inhibitors of Bacillus anthracis lethal factor protease | shares compounds with BoNT F protease | multiplex microsphere protease cleavage assay, LF | inhibition, % at 10 µM | 720 tested, under 10 active; call rule not given here
Active calls of the source: *; u = inconclusive; x = no result shown. Cut-off read from the data, not from the text of the source, unless noted: active = inhibition above about 30%; inconclusive = no clear call, values can overlap the other calls; inactive = below that.

SMILES	Anthrax LF prot	MazEF act	BoNT A protease	VHR inh abs	Autofluor counter	BoNT F protease	BoNT-A LC CP1	BoNTF LC inh 1	Anthrax LF CP1
O=C(O)c1ccc(NC(=O)C2CC=CCC2C(=O)O)cc1 (centres undefined)	-1	0	0	6	2878	-6	x	x	x
Cc1cc(N2CCN(c3cccc(C(F)(F)F)c3)CC2)n2ncnc2n1	-2	4	0	0	4978	-33	x	x	x
CC(=O)Nc1ccc(NS(=O)(=O)c2cc(-c3n[nH]c(=O)c4ccccc34)ccc2C)cc1	-5	0	5	21	4333	41*	-1	-5	-5
O=C(NCS(=O)(=O)c1ccccc1)c1ccccc1	-2	4	2	21	4447	36*	1	2	4
CC(C)c1ccc(S(=O)(=O)c2cnc(=S)[nH]c2N)cc1	-10	-3	2	-16	3254	37*	3	1	-1
Cc1c(C(=O)Nc2nccs2)sc2nc(-c3cccs3)cc(C(F)(F)F)c12	37*	-3	39*	36	14857	11	12	-4	6
COC(=O)CSc1nc(N)c2c3c(sc2n1)C(c1ccccc1)SC(c1ccccc1)C3 (centres undefined)	7	-11	30*	-7	2397	1	2	2	-3
Cn1c2ccccc2c(=O)c2c(=O)n(-c3ccccc3)c(-c3ccc(C(C)(C)C)cc3)nc21	36*	-9	4	13	4082	u	-2	0	2
CCOC(=O)c1c(NC(=S)N2CCOCC2)sc(C)c1C	5	-5	2	10	3766	48*	-3	-6	-3
OC[C@H]1O[C@@H](Oc2cc(O)cc(/C=C/c3ccc(O)cc3)c2)[C@H](O)[C@@H](O)[C@@H]1O	x	x	x	30	x	x	x	x	x
CC1(C)CC(NC(=O)c2cccc([N+](=O)[O-])c2)CC(C)(C)N1	30*	3	0	39	3713	1	0	-6	-3
COc1cc(C(=O)N/C(=C\c2cn(C)c3ccccc23)C(=O)NCCCO)cc(OC)c1OC	-5	1	-1	2	3383	-1	x	x	x
COc1ccc(C2CC(c3ccc(OC)cc3)n3nc(NC(=O)c4ccco4)nc3N2)cc1 (centres undefined)	0	3	0	26	2805	3	x	x	x
CC(C)CCN(C(=O)c1csnn1)C(C(=O)NC1CCCC1)c1ccc(F)cc1 (centres undefined)	6	0	3	-4	3226	91*	-1	-2	-7
Cc1cc(C)c2cc(CN(CCCO)S(=O)(=O)c3ccccc3F)c(=O)[nH]c2c1	-5	0	-2	8	3526	12	x	x	x
O=C1CNC(=S)N1c1nc2ccccc2s1	32*	-5	2	14	3929	u	0	2	0
Cc1c(C#N)c2ccccc2n1CC(=O)N1CCCC1	-1	-1	-1	6	2971	-6	x	x	x
CCc1nnc(NC(=O)CN2CCN(Cc3ccccc3Cl)CC2)s1	42*	3	-2	4	3362	u	0	-2	-1
Cc1c(C(=O)O)sc2nc(-c3cccs3)cc(C(F)(F)F)c12	-2	-11	-7	26	3107	-17	-2	-1	-2
CC(=O)N/C(=C\c1ccccc1)C(=O)OCC(=O)c1ccccc1	4	4	0	x	5640	13	x	x	x
CCS(=O)(=O)N1N=C(c2cccc(NS(C)(=O)=O)c2)CC1c1ccccc1 (centres undefined)	44*	-117	94*	-5	25649*	30	-6	x	-8
COC(=O)C(Cc1ccccc1)NC(=O)c1cccc(S(=O)(=O)N(C)C)c1 (centres undefined)	-2	4	7	18	4261	37*	0	-1	-2
COc1ccc(S(=O)(=O)N2CCCCCC2)cc1N(C)S(=O)(=O)c1ccc(Cl)cc1	2	-3	2	23	5279	37*	0	-5	-4
COc1ccc2cc(C3CC(c4cccs4)=NN3S(C)(=O)=O)c(Cl)nc2c1 (centres undefined)	1	9	4	8	4563	-9	x	x	x
CC1(C)Cc2c(cnn2-c2ccccc2)C(NC(=O)c2ccoc2)C1 (centres undefined)	0	3	1	-7	4339	1	x	x	x
SMILES	Anthrax LF prot	MazEF act	BoNT A protease	VHR inh abs	Autofluor counter	BoNT F protease	BoNT-A LC CP1	BoNTF LC inh 1	Anthrax LF CP1
COc1ccc(-n2cc(CNCCCn3ccnc3)c(-c3cccc(F)c3)n2)cc1	-2	-8	4	6	2583	37*	-1	-15	-4
CCCCNCCOCCOc1ccc(C)cc1[N+](=O)[O-]	u	13	22	0	u	46*	2	1	1
Cc1ccc(-c2nn(C)c(=O)c3ccccc23)cc1CNC(=O)/C=C/c1ccccc1	-12	-2	-1	10	7158	-7	x	x	x
CN(C(=O)CCc1nc2ccccc2s1)c1ccccc1	-3	4	0	13	10692	-9	x	x	x
Cc1ccnc(NC(=O)CCS(=O)(=O)c2ccccc2)c1	-2	8	-2	16	6507	-2	x	x	x
O=c1c(Cl)c2oc3ccccc3nc-2c2ccccc12	25	-189	47*	39	6118	6	32*	8	23
COc1ccc(CNC(=O)N[C@@H](Cc2c[nH]c3ccccc23)C(=O)O)cc1	9	3	5	16	2964	77*	-1	2	0
C=CCN1C(=O)/C(=C/c2ccccc2)S/C1=N/c1nccs1	-2	-7	0	-7	6979	-6	x	x	x
CCc1ccc(-c2cc(C(F)(F)F)n3nc(C(=O)Nc4cnn(Cc5ccc(C)cc5)c4)cc3n2)s1	0	-12	7	-2	11288	3	3	5	3
COc1cc(OC)c(CN2CCc3c([nH]c4ccccc34)C2)cc1Br	-10	19	51*	39	26222*	u	-1	-6	-6
O=C(O)CCC1(C(=O)O)OCCc2ccccc21 (centres undefined)	0	-3	-1	10	12586	-5	x	x	x
CCOc1ccc(NC(=O)Nc2ccc(Br)cn2)cc1	1	-9	4	13	2591	48*	1	-5	-2
O=C(COC(=O)c1ccc(CO)cc1)c1ccc(S(=O)(=O)N2CCCCC2)cc1	x	0	x	x	x	x	x	x	x
NS(=O)(=O)c1cc([N+](=O)[O-])ccc1NCc1cccnc1	2	5	4	31	4090	39*	0	0	0
CCN(CC)CCn1c(NCc2nc3ccccc3n2Cc2ccccc2)nc2ccccc21	-5	-1	0	43	12497	-19	x	x	x
Cc1cccc(NC(=S)NC(=O)CC2CC(C)(C)OC2=O)c1 (centres undefined)	-2	2	0	33	2280	2	x	x	x
COc1ccccc1NC(=O)CCN1CCN(C)CC1	-2	5	-1	-23	4755	-5	x	x	x
Cc1nn(CC(=O)N2CCC(C(N)=O)CC2)c(=O)c2nn(-c3ccccc3)c(C)c12	1	7	-1	-10	5572	0	x	x	x

Bioassay records from PubChem.
